Shown are actives, neighbours in structure and some others; about 6.5% of the full set was active somewhere.
HT1080 IDH1KD tx: toxicity to HT-1080 IDH1 knockdown cells (counter line); HT-1080 IDH1 knockdown viability, ATP luminescence, 48 h; Potency, µM (doses to about 46.1 µM), most hits filed as cytotoxic; actives 2% (n = 360,000); AID 686971
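Assay cells: HT-1080 with IDH1 knockdown, 750 per well, RPMI/5% FBS. Exposure: 48 h at 37 °C following 2 h pre-incubation. Read: CellTiter-Glo luminescence; fitted concentration-response, curve class assigned.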
TGFb SMAD3 inh: TGF-b pathway inhibition; Potency, µM (highest dose often 46.1 µM), most hits filed as inhibitors; actives 1.2% (n = 410,000); AID 588855; HepG2 CAGA-GFP TGF-b/SMAD3 reporter, GFP fluorescence, 18 h; TGF-beta stimulated, 500 pg/mL final; also: nearly all actives have a fitted effect of over 65% in size
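Inhibition was scored as loss of TGF-beta-induced (500 pg/mL final, 18 hours, 37 degrees C) GFP in HEPG2 cells carrying a CAGA-GFP reporter, in DMEM with 1% FBS. Well GFP was summed per cell; Activity was normalised to unstimulated and stimulated DMSO wells, then concentration-response fitting.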
IL-1B inflam inh: blocks inflammasome-driven IL-1 beta release | THP-1 LPS/ATP IL-1B secretion, AlphaLISA, 16 h; hits give low values | activity change, % at 57.5 µM | actives 4.7% (n = 360,000) | AID 743279; in the data active = activity change below about -50%; inconclusive = mostly about -30% to -49%
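THP-1 cells pretreated 1 hr with compounds (up to 57.5 uM final), then stimulated with LPS (250 ng/mL final) plus ATP (1.25 mM final); secreted IL-1B measured by AlphaLISA after 16 hr, decreased signal indicating inhibition.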
HepG2 tox: counter-screen for TGF-b inhibitors: cytotoxicity in HepG2 cells; HepG2 CAGA-GFP viability, ATP luminescence, 18 h; Potency, µM (top dose mostly 46.1 µM), usual class: cytotoxic; actives 0.76% (n = 410,000); AID 588856
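CellTiter-Glo luminescence gave cytotoxicity after 18 hours at 37 degrees C. The cells were HepG2 CAGA-GFP in 1% FBS DMEM, stimulated with 500 pg/mL TGF-beta after compound addition. %Activity was normalised to no-cell wells (complete cell-killing) and DMSO (no toxicity), and curves were fitted and classified.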
HT1080NT lethal: kills 2HG-producing HT-1080-NT fibrosarcoma cells; HT-1080-NT fibrosarcoma viability, CellTiter-Glo ATP luminescence, 48 h; Potency, µM (titrated, usually from 46.1 µM), actives largely listed as cytotoxic; actives 1.6% (n = 360,000); AID 686970;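 also: NT is the 2HG producing partner of a matched IDH1 knockdown line; nearly all actives have a fitted effect of over 55% in size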
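A 48-hour cytotoxicity screen used HT-1080-NT cells plated 2 hours before compound delivery. ATP-based CellTiter-Glo luminescence measured viability, normalized to DMSO and no-cell controls.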
Giardia kill: Giardia lamblia killing; Giardia lamblia trophozoite viability; activity change, % at 7.66 µM, hits read low; actives 0.15% (n = 340,000); in the data active = activity change below about -80%; inconclusive = between about -30% and that limit;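 also: parasites exposed to compound for two days anaerobically before the ATP read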
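Giardia lamblia trophozoites (100 cells/well) were incubated with compounds for 48 h at 37 deg C under anaerobic conditions. Viability was read as ATP content by one-step luminescence after 15-30 min at room temperature.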
Numbers stand for hits; - = inactive; ? = inconclusive; . = no result given; ! = not confirmed by another sample. Unless noted, calls follow the shape of the dose curve; as a rule, active = well fitted curve in the direction sought with a large enough effect; inconclusive = small, poorly fitted or top-dose-only effect, or another doubt; inactive = no such curve, though single readings can be large; an effect the other way counts as inactive or inconclusive.

SMILES | HT1080 IDH1KD tx | TGFb SMAD3 inh | IL-1B inflam inh | HepG2 tox | HT1080NT lethal | Giardia kill
Cc1ccc(C(=O)N/C(=C\c2ccc(-c3cccc([N+](=O)[O-])c3)o2)C(=O)NCCCN(C)C)cc1 | 15µM | ? | -68 | - | 18µM | -
O=C(c1ccco1)N(Cc1cc2ccccc2[nH]c1=O)C1CCCCC1 | - | ? | - | - | - | -
Cc1ccc(C(=O)O/N=C\c2ccc(N3CCCCC3)c([N+](=O)[O-])c2)cc1 | - | - | - | - | - | -
Cc1ccc(S(=O)(=O)N2CCCN(C(C)c3nc4ccccc4c(=O)[nH]3)CC2)cc1 (stereo not given) | - | 14µM | - | - | - | -
COc1ccc2c(c1)C(=O)N1[C@H]3c4cc(C)ccc4OC[C@@H]3[C@H](c3ccccc3)[C@]1(C)C(=O)N2 | ? | - | -66 | - | ? | -
C=CCc1cccc(/C=N/NC(=O)CNc2ccccc2OC)c1O | 18µM | 13µM | - | - | ? | -
Cc1c(OC(C)C(=O)NCc2ccccn2)ccc2c3c(c(=O)oc12)CCC3 (stereo not given) | - | - | - | - | - | -
Cc1cc(C)cc(S(=O)(=O)c2cnc3ccccc3n2)c1 | ? | - | -99 | - | - | -
S=C(NCc1ccco1)N/N=C/c1cccnc1 | - | - | - | - | - | ?
CCCN(CCC)CCCNC(=O)c1cc2cc3ccc(OC)cc3nc2o1 | - | - | -77.7 | - | ? | -
CC(C)OC(=O)c1ccc(NC(=O)Cn2c(-c3nonc3N)nc3ccccc32)cc1 | ? | - | - | - | ? | -
CC(=O)Nc1ccc(N(C(=O)c2ccco2)C(C(=O)NC2CCCC2)c2cccs2)cc1 (stereo not given) | - | - | - | - | - | -
COC(=O)C[C@H]1C[C@H]2c3cc(NC(=O)C4CCC4)ccc3O[C@H]2[C@H](CO)O1 | - | - | - | - | - | .
COc1ccccc1CC(=O)NCc1ccc2c(c1)OCO2 | - | - | - | - | - | -
Cc1cc(O)c(NC(=O)c2cc([N+](=O)[O-])ccc2Cl)cc1C | ? | - | -84.0 | - | ? | -
Cc1ccc(NC(=O)CSc2nc(=O)n(CCN(C)C)c3c2CCCC3)cc1Cl | ? | - | -87 | - | - | -
Cc1ccc(OCC(=O)Nc2cccc(S(=O)(=O)N3CCCCC3)c2)c([N+](=O)[O-])n1 | - | - | - | - | - | -
CCOC(=O)c1c(NC(=O)COc2ccc(F)cc2)sc2c1CCC(C)C2 (stereo not given) | . | - | . | - | . | .
COc1ccc(C2CC(c3cccs3)n3nc(N)nc3N2)cc1 (stereo not given) | - | - | -58.6 | - | - | -
CCN(CC)S(=O)(=O)c1ccc(NC(=O)COC(=O)CNC(=O)C2CCCCC2)cc1 | - | - | - | - | - | -
CCOc1cc(/C=C2\COc3ccccc3C2=O)ccc1OCC(=O)N(C)C | 23.1µM | ? | -97.8 | - | 25.9µM | -
CCc1ccccc1NC(=O)CN(C)C(=O)Cn1cnc2ccc(Cl)cc2c1=O | - | - | - | - | - | -
Cc1ccc(Nc2nc(N)nc(CN3CCN(Cc4ccc5c(c4)OCO5)CC3)n2)cc1C | ? | - | -74 | - | ? | -
O=C(CNCc1ccccn1)Nc1cc(C(F)(F)F)ccc1N1CCOCC1 | - | - | - | - | - | -
CC(NC(=O)Nc1ccc(Cl)c(Cl)c1)C(c1ccccc1)N1CCOCC1 (stereo not given) | ? | ? | - | - | 23µM | -
SMILES | HT1080 IDH1KD tx | TGFb SMAD3 inh | IL-1B inflam inh | HepG2 tox | HT1080NT lethal | Giardia kill
Cc1cccnc1C(NC(=O)C1CCN(CCOc2ccc(F)cc2)CC1)c1ccc(Cl)cc1 (stereo not given) | 16.4µM | ? | -69.3 | 11.2µM | ? | .
COc1ccccc1CNC(=O)C(c1ccccc1)c1ccccc1 | - | - | - | - | - | -
O=C(c1cc(COc2ccc(F)cc2F)on1)N1CC2C[C@@H]3CC1C[C@H](C2)C3 | - | ? | -98.3 | - | - | -
C[n+]1ccn(CC(=O)c2cccs2)c1 | - | - | - | - | ? | ?
CCN(CC(=O)Nc1cc(Cl)ccc1C)C(=O)c1cc(S(=O)(=O)N2CCCCCC2)ccc1OC | - | - | ? | - | - | -
Cc1cc(C)c(C(=O)/C=C/c2cccc3ccccc23)c(=O)[nH]1 | ? | ? | -85 | - | ? | -
O=[N+]([O-])c1ccc(-c2nc(-c3cccs3)c(-c3cccs3)[nH]2)cc1 | - | - | -81 | - | ? | -
NC(=S)n1[nH]c(-c2ccc([N+](=O)[O-])cc2)c(N=Nc2ccc(Cl)cc2)c1=O | 4.11µM | 2.51µM | -91.8 | 2.51µM | 2.59µM | -
O=C1c2ccc(Cl)cc2S(=O)(=O)c2cccc(C(=O)N3CCC(Cc4ccccc4)CC3)c21 | ? | ? | -99 | - | ? | -
O=C(Nc1ccccc1O)c1c(O)c2c([nH]c1=O)CCCC2 | ? | 13µM | -68 | - | ? | -
Clc1ccc2[nH]c3c(NCCCN4CCOCC4)ncnc3c2c1 | ? | - | -90 | - | ? | -
Cc1sc(NC(=O)c2ccco2)c(C(Nc2ccccn2)c2ccccc2)c1C (stereo not given) | - | - | -51 | - | - | -
Cc1cc(C)nc(-n2nc(C)c(Sc3ccc(F)cc3)c2N)n1 | 5.01µM | ? | - | - | 3.98µM | -
CCS(=O)(=O)n1nc(-c2ccc(C)cc2)nc1N | - | - | ? | - | - | -
C=CCC(=O)N1CCCC(CNC(=O)c2ccc(-c3ccccc3)cc2)C1 (stereo not given) | - | - | -64 | - | - | ?
N#C/C(=C\c1ccncc1)c1nc2ccccc2[nH]1 | - | - | -64 | - | - | -
CC(=O)OC1CCC2C3CCC4OC(=O)CCC4C3CCC12C (stereo not given) | - | - | - | - | - | -
COCc1cc(Sc2ccc(Cl)cc2)nc(C)n1 | - | - | - | - | - | -
COc1cc(NC(=O)COc2ccc(-n3ccnc3)cc2)cc(OC)c1 | - | - | -106 | - | - | -
CN(C)S(=O)(=O)c1cccc(C(=O)Nc2ccc(C(=O)Nc3cccc(S(N)(=O)=O)c3)cc2)c1 | - | - | - | - | - | -
Cc1cccc(OCC(O)Cn2c(=N)n(CCN3CCCCC3)c3ccccc32)c1 (stereo not given) | 11µM | ? | -51 | 11µM! | 10µM | -
CCc1c(O)nc(SCC(=O)Nc2ccccc2OC)n(-c2ccccc2C)c1=O | - | - | - | - | - | -
